Structures can show the parent of a compound that is named as a salt. ± gives the standard deviation of the averaged measurements. In all, about 3,100 compounds were measured (“mean cytoplasmic OPP incorporation (global translation) relative to DMSO”: median about 100, lowest 2% from about 56 on). The sample holds the lowest values, similar compounds and a random draw of the others, so the mix is not that of the screen.
system: U2OS; assay: mean cytoplasmic OPP incorporation (global translation) relative to DMSO (% of DMSO); higher = more protein synthesis; settings: 10 µM; 24 h
Procedure: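 Primary image-based screen in U2OS cells: compounds at 10 uM for 24 h, then a 1 h o-propargyl-puromycin (OPP) pulse, click labelling, and high-throughput microscopy. Mean cytoplasmic OPP intensity and nuclei count were normalised to DMSO wells within each plate (DMSO = 100) and averaged over triplicate plates.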

Row | Compound | mean cytoplasmic OPP incorporation
1 | C[C@]12CC[C@H](O)C[C@H]1CC[C@@H]1[C@@H]2C[C@@H](O)[C@]2(C)[C@@H](C3=CC(=O)OC3)CC[C@]12O [Digoxigenin] | 32
2 | CC(=O)[C@H]1CC[C@H]2[C@@H]3CC[C@H]4C[C@H](O)CC[C@]4(C)[C@H]3C(=O)C[C@]12C [Alfaxalone] | 102
3 | CC(=O)O[C@H]1C[C@H](O[C@H]2[C@@H](O)C[C@H](O[C@H]3[C@@H](O)C[C@H](O[C@H]4CC[C@@]5(C)[C@H](CC[C@@H]6[C@@H]5C[C@@H](O)[C@]5(C)[C@@H](C7=CC(=O)OC7)CC[C@]65O)C4)O[C@@H]3C)O[C@@H]2C)O[C@H](C)[C@H]1O[C@@H]1O[C@H](CO)[C@@H](O)[C@H](O)[C@H]1O [Lanatoside C] | 27.8
4 | C[C@]12CC[C@@H](O)C[C@H]1CC[C@@H]1[C@@H]2CC[C@]2(C)C(=O)CC[C@@H]12 [3-alpha-Hydroxy-5-beta-androstan-17-one] | 89.8
5 | C[C@]12CC[C@H](O)C[C@@H]1CC[C@@H]1[C@@H]2CC[C@]2(C)C(=O)CC[C@@H]12 | 95.2
6 | C[C@]12CC[C@H](O)C[C@H]1CC[C@@H]1[C@@H]2CC[C@]2(C)[C@@H](C3=CC(=O)OC3)CC[C@]12O [Digitoxigenin] | 26.3
7 | C[C@]12CC[C@H](O)C[C@@H]1CC[C@@H]1[C@@H]2CC[C@]2(C)C(=O)CC[C@@H]12 [Epiandrosterone] | 90.1
8 | C[C@]12CC[C@@H](O)C[C@@H]1CC[C@@H]1[C@@H]2CC[C@]2(C)C(=O)CC[C@@H]12 [Androsterone] | 97.1
9 | CN(C)CCN(C)CCc1ccc(Cl)c(Cl)c1 [BD 1047 dihydrobromide] | 105
10 | CN(C(=O)Cc1ccc(Cl)c(Cl)c1)[C@H](CN1CCCC1)c1ccccc1 [ICI-199,441 hydrochloride] | 111
11 | CCCN(CCC)[C@@H]1CCc2c(OC)cccc2[C@@H]1C [(+)-UH 232 maleate] | 102
12 | NC(C(=O)O)c1nn[nH]n1 (racemic) [(RS)-(Tetrazol-5-yl)glycine] | 102
13 | CC1(C)[C@@H](O)C[C@H]2[C@](C)(O)[C@@H]3CC[C@@H]4[C@@H](O)[C@@]3(C[C@@H](O)[C@@]21O)C[C@@]4(C)O [Grayanotoxin III] | 102
14 | Clc1ccc(C2=CCCC3CCC2N3)cn1 (stereo unspecified) [UB 165 fumarate] | 97.7
15 | CCC(Oc1ccc(Cl)cc1)C(=O)OC1C[C@H]2CC[C@@H](C1)N2C (stereo partly specified) [SM-21 maleate] | 106
16 | N=C(NCc1ccc(Cl)cc1)SCCCc1c[nH]cn1 [Clobenpropit dihydrobromide] | 95.4
17 | CC(N)Cc1cnc[nH]1 (stereo unspecified) | 101
18 | C=CCN1CC[C@]2(C)c3cc(O)ccc3C[C@H]1C2C (single isomer, unassigned; (+)) | 105
19 | COc1ccc(C(=O)O[C@H]2CC[C@@]3(C)[C@@H]4CC[C@H]5[C@]6(O)C[C@H](O)[C@@]7(O)[C@@H](CN8C[C@@H](C)CC[C@H]8[C@@]7(C)O)[C@]6(O)C[C@@]53O[C@]24O)cc1OC [Veratridine] | 108

Row | Compound | mean cytoplasmic OPP incorporation
20 | COc1ccc2[nH]cc(C3=CCNCC3)c2c1 | 101
21 | CC(C)(Cc1c[nH]c2ccc(Cl)cc12)NCCOc1ccccc1OCC1CC1 | 55.1
22 | Cn1cc(C(=O)C(=O)N[C@H]2CN3CCC2CC3)c2ccccc21 | 99.4
23 | OC(Cc1ccncc1)C(Cl)(Cl)Cl (stereo unspecified) | 104
24 | C=C(C)CN1CC[C@@]23c4c5ccc(O)c4O[C@H]2c2[nH]c4ccccc4c2C[C@]3(O)C1C5 [SDM25N hydrochloride] | 95.8
25 | O=Cc1cn(Cc2ccc(Cl)cc2)c2ccccc12 [Oncrasin 1] | 83.4
26 | CN1C(=O)[C@]23CC4=CC=C[C@H](O)[C@H]4N2C(=O)[C@@]1(CO)SS3 [Gliotoxin] | 33.6
27 | CCC[C@@H]1CC2=CC(=O)CC[C@]2(C)[C@H]2CC[C@@]3(C)[C@@H](CC[C@@]3(O)CCC(=O)O)[C@H]12 | 96.1
28 | Oc1ccc2c3c1O[C@H]1c4c(c5ccccc5n4Cc4ccccc4)C[C@@]4(O)C(C2)N(CC2CC2)CC[C@]314 [N-Benzylnaltrindole hydrochloride] | 111
29 | Cc1nc(N)sc1CCN [Amthamine dihydrobromide] | 107
30 | C[C@@H]1O[C@@H](O[C@H]2C[C@@H](O)[C@]3(CO)[C@H]4[C@H](O)C[C@]5(C)[C@@H](C6=CC(=O)OC6)CC[C@]5(O)[C@@H]4CC[C@]3(O)C2)[C@H](O)[C@H](O)[C@H]1O [Ouabain] | 47 ± 1.8
31 | Cc1ncc(CN2CC=C(c3ccccc3)CC2)c(N)n1 | 101
32 | CC(CN)CC(=O)O (stereo unspecified) [3-Methyl-GABA] | 102
33 | CC1(C)[C@H](C(=O)O[C@H](C#N)c2cccc(Oc3ccccc3)c2)[C@@H]1C=C(Br)Br [Deltamethrin] | 101
34 | O=C1NC(=O)c2c1c1c3ccccc3n3c1c1c2c2ccccc2n1[C@H]1CC[C@@H]3O1 | 91.2
35 | O=C(O)C1=CCCN(CCOC(c2ccc(C(F)(F)F)cc2)c2ccc(C(F)(F)F)cc2)C1 [CI 966 hydrochloride] | 97.6
36 | COc1cc(N)c(Cl)cc1C(=O)NC1CN2CCC1CC2 (stereo unspecified) [Zacopride hydrochloride] | 104
37 | C[CH2][Hg][S]c1ccccc1C(=O)[O-].[Na+] [Thimerosal] | 15.5
38 | O=C(O)/C=C/CO [trans-4-Hydroxycrotonic acid] | 105

Row | Compound | mean cytoplasmic OPP incorporation
39 | C[C@@H]1C[C@@H]([C@H](O)CC2CC(=O)NC(=O)C2)C(=O)[C@@H](C)C1 [Cycloheximide] | 52.1 ± 35
40 | CC[N+](CC)(CCCNC1=CC(=O)C(NCCC[N+](CC)(CC)Cc2ccccc2)=CC1=O)Cc1ccccc1 [Benzoquinonium dibromide] | 101
41 | O=C1CSC(c2ccccc2Cl)c2cc(Cl)ccc2N1 (stereo unspecified) | 101
42 | CCOC(=O)c1ncn2c1CN(C)C(=O)c1cc(N=[N+]=[N-])ccc1-2 | 91.9
43 | Cn1c2c(c3ccccc31)CCNCC2 | 97.4
44 | Fc1ccc(C(OCCN2CCN(C/C=C/c3ccccc3)CC2)c2ccc(F)cc2)cc1 | 102
45 | CCCOc1ccc2[nH]cc(C3=CCNCC3)c2n1 | 103
46 | C[C@@H]1CC[C@@]2(OC1)O[C@H]1C[C@H]3[C@@H]4CC=C5C[C@@H](O[C@@H]6O[C@H](CO)[C@@H](O[C@@H]7O[C@@H](C)[C@H](O)[C@@H](O)[C@H]7O)[C@H](O)[C@H]6O[C@@H]6O[C@@H](C)[C@H](O)[C@@H](O)[C@H]6O)CC[C@]5(C)[C@H]4CC[C@]3(C)[C@H]1[C@@H]2C [Dioscin (Collettiside III)] | 50.2
47 | CC(=O)O[C@H]1CC[C@@]2(C)C(=CC[C@@H]3[C@@H]2CC[C@]2(C)C(=O)CC[C@@H]32)C1 [Dehydroisoandosterone 3-acetate] | 83.5
48 | C=CCN1C[C@H](C)N([C@H](c2ccc(C(=O)N(CC)CC)cc2)c2cccc(O)c2)C[C@H]1C | 111
49 | O=C1CC[C@@]2(O)[C@H]3Cc4ccc(O)c5c4[C@@]2(CCN3CC2CC2)[C@H]1O5 [Naltrexone hydrochloride dihydrate] | 108
50 | O=C1/C(=C/c2ccccc2)C[C@@]2(O)[C@H]3Cc4ccc(O)c5c4[C@@]2(CCN3CC2CC2)[C@H]1O5 [BNTX maleate] | 34.8
51 | Oc1ccc2c3c1O[C@H]1c4[nH]c5c(c4C[C@@]4(O)[C@@H](C2)N(CC2CC2)CC[C@]314)C[C@@]1(O)[C@H]2Cc3ccc(O)c4c3[C@@]1(CCN2CC1CC1)[C@H]5O4 [nor-Binaltorphimine dihydrochloride] | 102
52 | NCC(CS(=O)(=O)O)c1ccc(Cl)cc1 (stereo unspecified) [Saclofen] | 104
53 | C[C@@H]1O[C@@H](O[C@@H]2C=C3CC[C@@H]4[C@H](CC[C@]5(C)[C@@H](c6ccc(=O)oc6)CC[C@]45O)[C@@]3(C)CC2)[C@H](O)[C@H](O)[C@H]1O [Proscillaridin A] | 17.5
54 | Cc1ccc2cc3c(ccc4ccccc43)c3c2c1CC3 [3-Methylcholanthrene] | 114
55 | O=C(O)CCC(CP(=O)(O)O)C(=O)O (stereo unspecified) [PMPA (NAALADase inhibitor)] | 105
56 | CCOc1cncc(/C=C/CCNC)c1 [TC 2559 difumarate] | 97.5

Reference: the supplement of paper PMC8183993
